Screens: PubChem, The Scripps Research Institute Molecular Screening Center
M1 PAM parental: nonselective calcium activators in parental CHO-K1 cells, primary screen, counter-screen for M1 PAM project, cell-based, Fluo-8 calcium fluorescence, full deck, 1536-well; ATP EC20; 0% at ATP EC20, 100% at ATP max; activation, % at 3 µM; 360,000 compounds, 0.02% hits;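 active = activation above the run cutoff, the mean activation of all test compounds plus 3 SD, cut at about 40% in these data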;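 also: peak over basal fluorescence ratio in a 140 s read after ATP addition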
CHRM1 agonist: human M1 muscarinic receptor agonists, primary screen, Fluo-8 calcium fluorescence, CHO-K1 cells, HTS | Muscarinic acetylcholine receptor M1 (Homo sapiens), P11229 | CHO-K1 hM1, agonist mode; 0% DMSO, 100% acetylcholine EC100 | activation, % at 3 µM | 360,000 compounds, 0.33% hits;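 active = activation above the run's mean compound activation plus 3 SD, cut at about 16% in these data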;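 also: peak over basal fluorescence ratio within a 140 s kinetic read after compound addition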
Target sequence (P11229 whole entry, looked up): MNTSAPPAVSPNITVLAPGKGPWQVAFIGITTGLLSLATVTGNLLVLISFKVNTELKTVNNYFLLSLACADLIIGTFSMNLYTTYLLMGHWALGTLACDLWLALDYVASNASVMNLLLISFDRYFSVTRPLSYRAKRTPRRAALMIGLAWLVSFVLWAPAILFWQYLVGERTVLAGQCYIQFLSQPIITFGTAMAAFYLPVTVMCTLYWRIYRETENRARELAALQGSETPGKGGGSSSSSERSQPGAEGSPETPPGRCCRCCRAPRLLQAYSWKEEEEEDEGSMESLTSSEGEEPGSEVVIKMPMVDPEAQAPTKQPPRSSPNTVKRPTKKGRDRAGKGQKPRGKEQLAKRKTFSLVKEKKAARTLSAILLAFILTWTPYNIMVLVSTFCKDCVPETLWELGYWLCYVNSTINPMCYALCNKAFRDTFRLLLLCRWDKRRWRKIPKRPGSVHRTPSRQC
CHRM1 PAM: human M1 muscarinic receptor positive allosteric modulators, primary screen, CHO-K1 cells, Fluo-8 calcium fluorescence, 1536-well | Muscarinic acetylcholine receptor M1 (Homo sapiens), P11229 | CHO-K1 hM1, ACh EC20; 0% = ACh EC20, 100% = maximal ACh | activation, % at 3 µM | 360,000 compounds, 0.088% hits | AID 588819, 2011; in the data active = activation above about 19%, passing the limit was not always enough
M1 antag: human M1 muscarinic receptor antagonists, primary screen, CHO-K1 cells, Fluo-8 calcium fluorescence, 1536-well; Muscarinic acetylcholine receptor M1 (Homo sapiens), P11229; inhibition, % at 3 µM; AID 588852, 2011; CHO-K1 hM1, ACh EC80 antagonist; 360,000 compounds, 1.3% hits;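 active = percent inhibition above its own plate's cutoff, namely the mean of that plate's compound wells plus 3 SD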;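 also: peak over basal fluorescence ratio during 140 s after agonist addition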
M1 ag parental: counter-screen for M1 agonists: effect in parental CHO-K1 cells; Fluo-8 calcium fluorescence; scaled to maximal ATP response, vehicle zero; activation, % at 3 µM; 360,000 compounds, 0.48% hits; AID 602248, 2012; in the data active = activation above about 15%;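 also: untransfected CHO-K1 host cells lacking M1 receptor as counterscreen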
CHO-K1 Ca antag: M1 antagonist counterscreen hit in parental CHO-K1 cells. AID 602250. ATP-induced calcium, Fluo-8 fluorescence. 360,000 compounds, 0.6% hits. inhibition, % at 3 µM;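 active = inhibition above a per-plate cutoff, the plate's mean sample inhibition plus 3 SD, cut at about 24% in these data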
Numbers stand for hits. This is a sample that favours compounds with a hit; in the whole collection about 2.4% have one here.

`O=C(NCc1ccco1)c1ccccc1NS(=O)(=O)c1ccc(Br)s1` gave M1 PAM parental inactive, CHRM1 agonist inactive, CHRM1 PAM inactive, M1 antag inactive, M1 ag parental inactive and CHO-K1 Ca antag 24.
Screening O=C(NCCCN1CCOCC1)c1ccc(Sc2cccc(Cl)c2)c([N+](=O)[O-])c1 returned M1 PAM parental inactive, CHRM1 agonist inactive, CHRM1 PAM inactive, M1 antag 83, M1 ag parental inactive and CHO-K1 Ca antag inactive.
`Cc1ccc(N(C)C(=O)CCNC(=O)Cn2cnc3ccccc3c2=O)cc1C` gave M1 PAM parental inactive, CHRM1 agonist inactive, CHRM1 PAM inactive, M1 antag inactive, M1 ag parental inactive and CHO-K1 Ca antag 35.1.
`Nc1nonc1-n1nnc(C(=O)N/N=C/c2cccnc2)c1CSc1ccccc1` gave M1 PAM parental inactive, CHRM1 agonist inactive, CHRM1 PAM inactive, M1 antag inactive, M1 ag parental inactive and CHO-K1 Ca antag inactive.
Screening Cc1cccc2cc3c(N)c(C(=O)N4CCc5ccccc54)sc3nc12 returned M1 PAM parental inactive, CHRM1 agonist inactive, CHRM1 PAM inactive, M1 antag 30, M1 ag parental 33 and CHO-K1 Ca antag 44.
C[C@@H]1CN([C@@H](C)CO)C(=O)CCCn2cc(nn2)CO[C@H]1CN(C)S(=O)(=O)c1cccs1 was read as M1 PAM parental inactive, CHRM1 agonist inactive, CHRM1 PAM inactive, M1 antag inactive, M1 ag parental inactive and CHO-K1 Ca antag inactive.
CCCCNC(=O)c1ccc2nc(CC)c(N(CCC(C)C)CCN(C)C)n2c1 was read as M1 PAM parental inactive, CHRM1 agonist 22, CHRM1 PAM inactive, M1 antag inactive, M1 ag parental inactive and CHO-K1 Ca antag inactive.
For CC(C)NC(=S)NC(=O)c1ccc(Cl)cc1Cl the results were M1 PAM parental inactive, CHRM1 agonist inactive, CHRM1 PAM inactive, M1 antag inactive, M1 ag parental inactive and CHO-K1 Ca antag inactive.
Screening Cc1cc(C)c(NC(=O)CN(C)CC(=O)Nc2cccc(S(=O)(=O)N(C)c3ccccc3)c2)c(C)c1 returned M1 PAM parental inactive, CHRM1 agonist inactive, CHRM1 PAM inactive, M1 antag 36, M1 ag parental inactive and CHO-K1 Ca antag inactive.
For Cc1c(CN2CCC(CO)(Cc3cccc(C(F)(F)F)c3)CC2)c2ccccc2n1C the results were M1 PAM parental inactive, CHRM1 agonist inactive, CHRM1 PAM inactive, M1 antag 25.6, M1 ag parental inactive and CHO-K1 Ca antag inactive.
O=C(c1ccc(Cl)cc1)N1CCC(C(=O)N2CCCc3ccccc32)CC1 was read as M1 PAM parental inactive, CHRM1 agonist inactive, CHRM1 PAM inactive, M1 antag inactive, M1 ag parental inactive and CHO-K1 Ca antag inactive.
C[C@@H]1CN(S(=O)(=O)C(C)(C)C)[C@H](CCO)/C1=C\c1ccccc1 was read as M1 PAM parental inactive, CHRM1 agonist inactive, CHRM1 PAM inactive, M1 antag inactive, M1 ag parental inactive and CHO-K1 Ca antag inactive.
Screening CCC1Sc2ccc(S(=O)(=O)Nc3ccc(OC)cc3)cc2NC1=O (stereo not drawn) returned M1 PAM parental inactive, CHRM1 agonist inactive, CHRM1 PAM inactive, M1 antag inactive, M1 ag parental 18 and CHO-K1 Ca antag inactive.
For Oc1ccc(-c2cnc3c(Nc4cccc(OC(F)(F)C(F)F)c4)nccn23)cc1 the results were M1 PAM parental inactive, CHRM1 agonist inactive, CHRM1 PAM inactive, M1 antag inactive, M1 ag parental inactive and CHO-K1 Ca antag inactive.
CCCCNC(=O)C1(C)CCC(=O)N1CCCn1ccnc1 (stereo not drawn) was read as M1 PAM parental inactive, CHRM1 agonist inactive, CHRM1 PAM inactive, M1 antag inactive, M1 ag parental inactive and CHO-K1 Ca antag inactive.
Screening O=C(CCc1ccccc1)NC1(Cc2ccccc2)CCN(CCc2cccs2)C1=O (stereo not drawn) returned M1 PAM parental inactive, CHRM1 agonist inactive, CHRM1 PAM inactive, M1 antag inactive, M1 ag parental inactive and CHO-K1 Ca antag inactive.
`Nc1c(S(=O)(=O)c2ccccc2)c2nc3ccccc3nc2n1/N=C/c1ccco1` gave M1 PAM parental inactive, CHRM1 agonist inactive, CHRM1 PAM inactive, M1 antag inactive, M1 ag parental inactive and CHO-K1 Ca antag 26.
`CC(C)(C)OC(=O)NCCCCCc1nnc(SCC(=O)Nc2cccc(Cl)c2)o1` gave M1 PAM parental inactive, CHRM1 agonist inactive, CHRM1 PAM inactive, M1 antag 36.2, M1 ag parental inactive and CHO-K1 Ca antag inactive.
Screening CC(O)CSc1nc2c(c(=O)n(C)c(=O)n2C)n1CCCc1ccccc1 (stereo not drawn) returned M1 PAM parental inactive, CHRM1 agonist inactive, CHRM1 PAM 24.4, M1 antag inactive, M1 ag parental inactive and CHO-K1 Ca antag inactive.
Screening O=C(CSc1nc2ccsc2c(=O)n1CC1CCC(C(=O)O)CC1)NCCc1ccc(Cl)cc1 (stereo not drawn) returned M1 PAM parental inactive, CHRM1 agonist inactive, CHRM1 PAM inactive, M1 antag inactive, M1 ag parental inactive and CHO-K1 Ca antag inactive.
Oc1ccc(Cl)cc1C1=NNC(c2cccs2)C1 (stereo not drawn) was read as M1 PAM parental inactive, CHRM1 agonist inactive, CHRM1 PAM inactive, M1 antag inactive, M1 ag parental inactive and CHO-K1 Ca antag inactive.
For C=CCc1cccc(/C=N/NC(=O)c2ccccc2OC)c1O the results were M1 PAM parental inactive, CHRM1 agonist inactive, CHRM1 PAM inactive, M1 antag inactive, M1 ag parental inactive and CHO-K1 Ca antag inactive.
Screening O=C(NCCN1CCOCC1)c1ccc2c(c1)N(Cc1ccccc1)C(=O)c1ccccc1S2 returned M1 PAM parental inactive, CHRM1 agonist inactive, CHRM1 PAM inactive, M1 antag inactive, M1 ag parental inactive and CHO-K1 Ca antag inactive.
`CCC1CCCCN1S(=O)(=O)c1ccc(S(=O)(=O)N(Cc2ccccn2)CC2CCCO2)cc1` (stereo not drawn) gave M1 PAM parental inactive, CHRM1 agonist inactive, CHRM1 PAM inactive, M1 antag inactive, M1 ag parental inactive and CHO-K1 Ca antag inactive.
CCOc1ccsc1C(=O)O was read as M1 PAM parental inactive, CHRM1 agonist inactive, CHRM1 PAM inactive, M1 antag inactive, M1 ag parental inactive and CHO-K1 Ca antag 30.
Screening CCOC(=O)c1c(-c2ccccc2)csc1NC(=O)c1ccc(S(=O)(=O)N2CC(C)OC(C)C2)cc1 (stereo not drawn) returned M1 PAM parental inactive, CHRM1 agonist inactive, CHRM1 PAM inactive, M1 antag inactive, M1 ag parental inactive and CHO-K1 Ca antag inactive.
Screening CCCNC(=O)c1ccc(N2CCC3(CC2)CC(c2cccc(Br)c2)=NO3)c(NC(=O)c2ccc(Cl)c([N+](=O)[O-])c2)c1 returned M1 PAM parental inactive, CHRM1 agonist inactive, CHRM1 PAM inactive, M1 antag inactive, M1 ag parental inactive and CHO-K1 Ca antag inactive.
Screening CCCn1c(NC(=O)c2ccc(Cl)c(S(=O)(=O)N3CCCC3)c2)nc2ccccc21 returned M1 PAM parental inactive, CHRM1 agonist inactive, CHRM1 PAM inactive, M1 antag 35.1, M1 ag parental inactive and CHO-K1 Ca antag inactive.
